# Compound activity deposited in PubChem BioAssay by National Center for Advancing Translational Sciences (NCATS).
# ClpP mod – qHTS Assay for Activators of ClpP. ATP-dependent Clp protease proteolytic subunit (Bacillus subtilis (strain 168)), P80244. purified B. subtilis ClpP, FRET peptide cleavage, 20 min. Potency, µM (highest dose often 57.5 µM), without a hit: at the highest dose activity change, negative = active. actives 1.9% (n = 340,000); active = well fitted falling curve with a large enough effect; inconclusive = small, poorly fitted or top-dose-only effect; inactive = no such curve, though single readings can be large or run the other way; also: the source files actives as falling curves though it sought activators and does not explain the sign; nearly all actives have a fitted effect of over 65% in size
#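 FRET quenching reversal measured ClpP activation: 10 microg/mL B. subtilis ClpP at pH 8 with the FRET-FV decapeptide, read at 430 nm after 320 nm excitation. The 20-min minus 0-min signal was scaled between DMSO/no-enzyme wells and ADEP (5.8 microM final).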
# TDP1 inh – TDP1 (human) enzyme inhibition. Q9NUW8. recombinant TDP1, AlphaScreen DNA substrate cleavage. Potency, µM (series often up to 130 µM), for the others: at the top dose activity change, negative = inhibition, most hits filed as inhibitors. actives 0.28% (n = 350,000). AID 485290; also: % is scaled to controls: 0 for no effect and ±100 for the full control effect; nearly all actives have a fitted effect of over 40% in size
# Target sequence (Q9NUW8 whole entry, looked up): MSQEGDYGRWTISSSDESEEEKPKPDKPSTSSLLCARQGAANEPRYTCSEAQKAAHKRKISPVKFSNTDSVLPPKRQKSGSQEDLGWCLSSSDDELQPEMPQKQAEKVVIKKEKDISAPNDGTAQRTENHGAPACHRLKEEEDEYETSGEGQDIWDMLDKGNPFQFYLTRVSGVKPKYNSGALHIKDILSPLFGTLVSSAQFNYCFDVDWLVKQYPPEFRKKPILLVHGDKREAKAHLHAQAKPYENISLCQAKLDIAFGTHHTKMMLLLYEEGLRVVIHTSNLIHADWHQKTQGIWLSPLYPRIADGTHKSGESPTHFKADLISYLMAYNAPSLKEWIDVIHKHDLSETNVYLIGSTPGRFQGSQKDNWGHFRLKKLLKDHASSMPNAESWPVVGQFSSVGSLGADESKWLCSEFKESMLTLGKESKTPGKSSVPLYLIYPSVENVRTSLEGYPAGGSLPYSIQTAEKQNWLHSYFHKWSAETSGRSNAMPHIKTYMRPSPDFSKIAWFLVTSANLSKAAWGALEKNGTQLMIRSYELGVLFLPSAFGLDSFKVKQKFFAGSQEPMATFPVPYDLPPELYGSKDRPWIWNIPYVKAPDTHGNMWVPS
#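 Signal: AlphaScreen proximity between streptavidin donor and anti-FITC acceptor beads on intact substrate. Reaction: Tdp1 1 nM, substrate 15 nM final, 5 min RT after 15 min compound preincubation.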
# DT40 TDP1 CPT – DT40-hTDP1 cell growth loss with CPT; chicken DT40 Tdp1-/-;hTDP1 cells + 20 nM CPT, ATP luminescence, 48 h; Potency, µM (highest dose often 46.2 µM), for inactives: at the highest dose activity change, negative = growth inhibition, usual class: inhibitors; actives 12% (n = 420,000); AID 686979; also: % is scaled to controls: 0 for no effect and ±100 for the full control effect; nearly all actives have a fitted effect of over 55% in size
#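 Cell growth measured by CellTiter-Glo luminescence after a minimum 48 h, 37 C compound exposure with 20 nM CPT in Tdp1-knockout DT40 cells stably expressing hTDP1, seeded 400/well; qHTS titration format.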
# DT40 TDP1 no CPT – qHTS for Inhibitors of human tyrosyl-DNA phosphodiesterase 1 (TDP1): qHTS in cells in absence of CPT; DT40 Tdp1-/- hTDP1 cells, no CPT, ATP luminescence, 48 h; Potency, µM (doses to about 46.2 µM), for inactives: at the highest dose activity change, negative = growth inhibition, hits mostly inhibitors; actives 15% (n = 420,000); also: % is scaled to controls: 0 for no effect and ±100 for the full control effect; nearly all actives have a fitted effect of over 55% in size
#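 Compound effects on proliferation are scored in DT40 Tdp1-/-;hTDP1 cells in the absence of CPT. ATP levels (CellTiter-Glo luminescence) are recorded after a ≥48 hr, 37 °C incubation.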
# Active calls of the source: *; ? = inconclusive; / = no result given; [ ] = dose if it differs, or a comment. Shown are actives, neighbours in structure and some others; about 17% of the full set was active somewhere. Unless noted, calls follow the shape of the dose curve; as a rule, active = well fitted curve in the direction sought with a large enough effect; inconclusive = small, poorly fitted or top-dose-only effect, or another doubt; inactive = no such curve, though single readings can be large; an effect the other way counts as inactive or inconclusive. Potency is read from the fitted curve at half-maximal effect.
SMILES,ClpP mod,TDP1 inh,DT40 TDP1 CPT,DT40 TDP1 no CPT
COc1ccc(CC(=O)N/N=C/c2cccn2-c2ccc([N+](=O)[O-])cc2)cc1OC,-1%,-3%,16µM*,15µM*
Cc1cc2c(cc1C)N(C(=O)CSc1nncn1C)C(C)(C)c1ssc(=S)c1-2,0%,12%,29µM*,?
CCCCC(=O)N(Cc1ccc(-c2ccccc2-c2nn[nH]n2)cc1)[C@@H](C(=O)O)C(C)C,/,/,-18%,-21%
COc1ccccc1-c1csc(NC(=O)c2ccc(N3C(=O)CCC3=O)cc2)n1,120%,2%,?,?
CC(=O)Nc1c(C)ccc(CNC(=O)COc2cc(C)ccc2C)c1C,-1%,-5%,3%,-21%
CC(Oc1ccc(Cl)cc1)C(=O)Nc1sccc1C(N)=O (configuration not stated),/,4%,?,16µM*
CN(C(=O)C1CCCN(c2ncnc3c2nc2n3CCCCC2)C1)c1cccc(Cl)c1 (configuration not stated),0%,5%,13µM*,12µM*
CS(=O)(=O)N1CCC2(CC1)CN(c1cccc(-c3ccccc3)c1)C2,/,/,?,18µM*
Cc1cc(Cl)ccc1C(O)c1ncc(-c2ccccc2C(F)(F)F)[nH]1 (configuration not stated),-1%,/,26µM*,15µM*
COc1ccc(NC(=O)c2cc(C3CC3)nc3c2c(C)nn3-c2ccccc2)cc1,182%,8%,?,-51%
COc1ccc(NC(=O)CSc2nc(-c3ccco3)nc3cc(=O)[nH]n23)cc1Cl,-2%,50µM*,-3%,1%
O=C(N/N=C/C=C\c1ccccc1[N+](=O)[O-])c1ccncc1,/,0%,?,?
O=C(c1ccc2ncsc2c1)N1CCN(c2nc3ccccc3s2)CC1,-1%,4%,?,15µM*
COc1ccc(CNC(=O)CCc2c(C)nn(-c3ccc(N4CCOCC4)nn3)c2C)cc1,-4%,1%,-20%,-12%
O=C(NCc1ccccn1)c1cc(Cl)ccc1OCc1ccccc1,-2%,-4%,?,?
O=C(NC(=S)Nc1ccc(CN2CCCCC2)cc1)c1cc2ccccc2o1,2%,-4%,23µM*,21µM*
Cc1cc2c(cc1C)-c1nnnn1C(N1CCC(Cc3ccccc3)CC1)C(=O)N2 (configuration not stated),-2%,/,15µM*,9.2µM*
O=C(c1cccc(C(F)(F)F)c1)N1CCOC12CCN(c1ncc(C(F)(F)F)cc1Cl)CC2,-6%,1%,23µM*,23µM*
O=C(/C=C/c1ccc(F)cc1)N1CCN(Cc2ccccc2)CC1,0%,/,?,?
CCn1c(CN2CCOCC2)nc2cc(NC(=O)c3ccccc3[N+](=O)[O-])ccc21,-7%,3%,-21%,-17%
O=C(NNC(=S)NC(=O)c1cccs1)c1ccc(NC(=O)c2ccccc2)cc1,-2%,10%,26µM*,?
CC1=C(C(N)=O)C(c2ccc(C(C)C)cc2)n2nc(SCc3ccccc3F)nc2N1 (configuration not stated),-1%,6%,-3%,0%
COc1ccc(NC(=O)CC2C(=O)N(Cc3ccccc3)C(=S)N2CCN2CCOCC2)cc1 (configuration not stated),8.9µM*,4%,?,?
COc1ccc(-c2csc(NCCc3nc4cc(Cl)c(N5CCCCC5)cc4n3CCOCCO)n2)cc1,0%,/,23µM*,9.2µM*
Cc1ccc(NC(=S)N=Nc2c(O)n(C)c3ccc(S(=O)(=O)N4CCOCC4)cc23)cc1C,6%,8%,2.1µM*,3.7µM*
SMILES,ClpP mod,TDP1 inh,DT40 TDP1 CPT,DT40 TDP1 no CPT
Cc1ccccc1C1NC(=S)NC2=C1C(=O)CCC2 (configuration not stated),/,-3%,-1%,-5%
Cn1cccc1C(=O)N1CCC2(CC1)CN(C(=O)Nc1cccc(F)c1)C2,/,/,-10%,?
CC(=O)SC1CC2=CC(=O)CC[C@@]2(C)C2CC[C@@]3(C)[C@@H](CC[C@@]34CCC(=O)O4)C12 (some centres not stated),/,12%[56.1 µM],13µM*,16µM*
CCc1ccc(-n2c(SCc3cccc(F)c3)nc3[nH]ncc3c2=O)cc1,-3%,9%,21µM*,16µM*
COc1cccc(-c2cn3c(n2)sc2cc(C(=O)NCCc4ccc(OC)c(OC)c4)ccc23)c1,5%,3%,4.6µM*,2.3µM*
Cc1ccc(C(=O)Nc2ccc(Br)cc2)cc1S(=O)(=O)N1CCOCC1,21%,-4%,/,/
CCN1CCN(c2ncc3c(n2)CCN(Cc2cc(F)cc(F)c2)C3)CC1,-2%,4%,15µM*,15µM*
